Data from PubChem BioAssay (NCATS).
Records with an inconclusive call do not appear. Where a call stands in place of a potency, no number is given. The source made the active and inactive calls. Calls come from the whole dose curve; as a rule, active = well fitted inhibition curve with a large enough effect; inconclusive = small, poorly fitted or top-dose-only effect; inactive = no such curve, though single readings can be large or run the other way.

molecular target: Retinaldehyde dehydrogenase 3 (Homo sapiens) (UniProt P47895); assay: qHTS for Inhibitors of the Aldehyde Dehydrogenase Family (ALDH1A3) Primary screen (AID 2061315); details: ALDH inhibition qHTS; series mostly up to 56 µM

SMILES | Potency
O=C1CCc2cc([S+](=O)([O-])Nc3ccc(Cl)c(Cl)c3)c(NCCCO)cc2N1 | inactive
CC(=O)c1ccc(N2CCN(S(=O)(=O)c3ccc4[nH]c(=O)[nH]c4c3)CC2)cc1 | inactive
c1nc(NCCc2cnc[nH]2)c2ccc(-c3ccc4c(c3)OCO4)cc2n1 | inactive
Cc1ccc(CNc2ncnc3cc(-c4ccc5c(c4)OCO5)ccc23)o1 | inactive
O=C(O)c1ccc(O)c2ncc(N3CCCN(CCc4ccncc4)CC3)cc12 | inactive
C[C@H](NC(c1ccc(F)cc1)c1ccc2cccnc2c1O)c1ccccc1 (stereo not given in full) | inactive
O=c1c(Nc2ccc(F)c(C(F)(F)F)c2)c(Nc2nnc(-c3ccncc3)s2)c1=O | inactive
CCOc1ccc(CCNC(=O)CN(C)C)cc1OCC | inactive
Cc1cc(NS(=O)(=O)c2ccc(NS(=O)(=O)Cc3ccc(Cl)c(Cl)c3)cc2)no1 | inactive
CNc1oc(-c2cccc3ccccc23)nc1C(=O)Nc1cccc(C#N)c1 | inactive
Cc1cccc(CNc2ccnc(-c3ccc4ccccc4c3)n2)c1 | inactive
O=c1c2ccccc2nc2sc(Nc3ccc(Oc4ccccc4)cc3)nn12 | inactive
Cc1cc(C)nc(NC(=S)N2CCN(c3ccc4c(c3)OCO4)CC2)c1 | inactive
COc1ccnc(NCc2ccc(O)c3ncccc23)c1 | inactive
O=C(O)c1cccc(-n2cccc2/C=C2/NC(=O)N(c3cccc(Cl)c3)C2=O)c1 | inactive
C/C=C/C1=CC2=C(CO1)C(=O)C(C)(OC(=O)c1c(C)cc(O)cc1OC)C(O)C2 (stereo not given) | inactive
Cc1ccsc1CN(C)c1ncnc2ccc(-c3ccc4c(c3)OCO4)cc12 | inactive
COc1cc2c(cc1OC)CN(C(=O)/C=C/c1c(-c3ccccc3)n(C)c3ncccc13)CC2 | inactive
Nc1ccc(-c2ccnc(NCCCNC(=O)c3c(Cl)cccc3Cl)n2)cc1 | inactive
Cc1cc(C)nc(NC(=S)N2CCN(c3cncs3)CC2)c1 | inactive

SMILES | Potency
Cc1cc(C)nc(NC(=S)N2CCN(c3cccc4ccccc34)CC2)c1 | inactive
NC(=O)C1CCN(c2nc(-c3ccc(OC(F)(F)F)cc3)cs2)CC1 | inactive
CC(=O)Nc1sc2c(c1-c1nc3ccccc3s1)CCN(C(C)=O)C2 | inactive
CC1=C(C(=O)Nc2ccon2)C(c2nn(C)cc2Cl)N=C(Nc2nc3ccccc3o2)N1 (stereo not given) | inactive
O=C(Cc1ccc(Cl)c(Cl)c1)Nc1ccc(S(=O)(=O)Nc2cccc(O)c2)cc1 | inactive
O=C1CCc2cc([S+](=O)([O-])Nc3ccc(N[S+](=O)([O-])c4ccc5c(c4)CCC(=O)N5)cc3)ccc2N1 | inactive
O=c1c2ccc(-c3cn[nH]c3)cc2nc2sc(Nc3ccc4c(c3)CCC4)nn12 | inactive
Cc1ccc(C)c(SC2=N[S+](=O)([O-])c3cc(C(=O)Nc4ccc5ncccc5c4)ccc32)c1 | inactive
Cc1ccsc1CN(C)c1ncnc2ccc(-c3ccc(CO)o3)cc12 | inactive
Cc1ccc(NS(=O)(=O)c2ccc3c(c2)CCO3)cc1C | inactive
CN1CCN(c2ccc(CNc3nn4c(=O)c5ccccc5nc4s3)cc2)CC1 | inactive
Cc1cc(NS(=O)(=O)c2cc3c(cc2N[C@@H](C)CO)NC(=O)CC3)ccc1F | inactive
CC(=O)N1CCN(c2cccc(Nc3nn4c(=O)c5ccccc5nc4s3)c2)CC1 | inactive
Cc1ccc(NS(=O)(=O)c2ccc(-c3ccccc3)cc2)cc1C | inactive
COC(=O)C1C(CC(C)=O)C=CC(O)C12Oc1cc(C)cc(O)c1C2=O (stereo not given) | inactive
Cc1ccc(C#Cc2cc(-c3nn(-c4nc(C(=O)O)cs4)c(CC4CC4)c3Cc3ccc(S(N)(=O)=O)c(F)c3)ccc2F)o1 | inactive
COCCNc1ccc(NC(=O)c2cccs2)cn1 | inactive
COc1cccc(CNc2ccc(S(=O)(=O)Nc3cccc4ccccc34)cc2)c1O | inactive
COc1ccc2c(=O)n3nc(Nc4ccc5c(c4)CCC5)sc3nc2c1 | inactive
O=S(=O)(Nc1nccs1)c1ccc(NCc2cccc(Br)c2O)cc1 | inactive
